The values below come from publication PMC12548414.

Hit rate of the full screen: of about 1,600 compounds, about 20 (1%) showed an effect of 50% or more. This is one part of a sample in which strong results are shown more often than they occur.

In the experiment the test system is T1, E. coli pLC1021 (luc-trpAt trans-translation reporter).
T1 construct: pLC1021 luc-trpAt reporter strain
Set-up: species or system Escherichia coli pLC1021; luc-trpAt non-stop luciferase reporter; luminescence rises when trans-translation is inhibited; normalized to KKL-35 and DMSO. Particulars: reporter signal, KKL-35 = 100%; rise means trans-translation inhibition; 2 h, 20 µM. The procedure:
The luciferase screen was performed as previously described ([16]). […] 48 µL of cells was transferred to white 96-well plates, and 2 µL DMSO or 20 µM compound, or 20 µM KKL-35 was added. Plates were sealed with adhesive film, vortexed gently to mix, and incubated at room temperature for 2 h. 50 µL Bright-Glo reagent (Promega, Madison, WI) was added to each well, and the plates were sealed with adhesive film, vortexed vigorously, and incubated for an additional 10 min at room temperature. Luminescence was measured at 560 nm using a SpectraMax i3 microplate reader and readings for each plate were normalized to the average of three KKL-35-treated wells (positive control) and three DMSO-treated wells (negative control) within the plate to correct for plate-to-plate and day-to-day variations. Results from at least two biological repeats were averaged, and GraphPad Prism was used to plot the data. We screened a library of 1,601 anti-tubercular small molecules for their ability to inhibit trans-translation using a luciferase reporter in Escherichia coli. In this luc-trpAt reporter, the firefly luciferase gene has a trpA transcriptional terminator before the stop codon, such that luciferase is translated from a non-stop mRNA ([16]). When trans-translation is active, the luciferase will be tagged and degraded, but when trans-translation is inhibited, active luciferase will accumulate, resulting in a luminescent signal when luciferin is added. Luciferase activity was measured after growth in the presence of compounds from the library at 20 µM, using the known trans-translation inhibitor KKL-35 as a positive control (Fig. 1A) ([16], [17]). Compounds with activity one standard deviation above the median were scored as positive (Fig. S1 and Table S1).
Regarding `CCC1CCCCN1C(=O)COC(=O)c1cc2ccccc2cc1O` (centres unmarked) [KKL-0823], the “% activation” value is 0%.
As for `Cc1sc2nc(C(C)C)n(C3CCN(C(=O)c4ccncc4)CC3)c(=O)c2c1C` [KKL-0464], the “% activation” value was found to be 14%.
The result for `N#Cc1cccc(-c2ccc(NCC3CCC(CN(C(=O)O)c4cccnn4)CC3)nc2)c1` (centres unmarked) [KKL-1855] reads 0%; that for `CCn1ccnc1CN(C)Cc1cn(-c2ccc(C)cc2)nc1-c1ccc(F)cc1` [KKL-0657], 0%; that for `O=C(CSc1ccccc1)Nc1ccc(-c2nc3ccccc3c(=O)o2)cc1` [KKL-0595], 1%.
For the molecule `OC(CN1CCC2(CC1)CC(O)c1cc(F)ccc1O2)c1ccc2c(c1)CCCC2` (centres unmarked) [KKL-0925], the “% activation” value is 0%.
For `CCCCCCn1c(=O)c(C(=O)Nc2nc(CC(=O)OCC)cs2)c(O)c2ccccc21` [KKL-0986], the “% activation” value is given as 0%.
Consider `O=C(Nc1cccc(Cl)c1)Nc1ccccc1OC(F)(F)C(F)F` [KKL-0431], for which the “% activation” value was 21%.
For the molecule `CCOC(=O)c1cnc(-n2nc(C)cc2C)nc1Nc1ccc(N(C)C)cc1` [KKL-0889], the “% activation” value came to 0%.
`CC(C)(C)C(=O)CC1(O)Oc2ccccc2N=C1C=C(O)C(C)(C)C` (centres unmarked) [KKL-1740]: the “% activation” value amounted to 6%.
Take `CCOc1ccc(NC(=O)CSc2nc3ccc([N+](=O)[O-])cc3s2)cc1` [KKL-1417]: the “% activation” value stood at 0%.
Regarding `Cc1ccc(C(=O)NCCC2=CCCCC2)cc1Br` [KKL-1393], the “% activation” value came to 0%.
In the case of `Cc1c(C(=O)Oc2cccc3cccnc23)cccc1[N+](=O)[O-]` [KKL-0952], the “% activation” value was 8%.
As to `O=C(/C=C/c1cccc(C(F)(F)F)c1)Nc1cccc(C(F)(F)F)c1` [KKL-1369], the “% activation” value was determined as 0%.
On to `COc1ccccc1C1(O)CCN(Cc2cnn(-c3ccc(C)cc3)c2)CC1` [KKL-0553], for which the “% activation” value stood at 7%.
As for `CC(C)(C)c1ccc(C(=O)NC(=S)Nc2ccc(C(=O)O)cc2)cc1` [KKL-1314], the “% activation” value was 0%.
On to `CC(=O)NC(=S)NNC(=O)c1ccc(C(C)(C)C)cc1` [KKL-0588], for which the “% activation” value stood at 143%.
With `O=[N+]([O-])c1cccc(NC(S)=Nc2ccc(Cl)c(C(F)(F)F)c2)c1` [KKL-1319], the “% activation” value is on record as 0%.
For the molecule `CCOC(=O)c1ccc(NC(S)=Nc2ccc(Oc3ccccc3)cc2)cc1` [KKL-1317], the “% activation” value was determined as 0%.
Regarding `Fc1cccc(Oc2cc(C3CCCNC3)nc(-c3ccncc3)n2)c1` (centres unmarked) [KKL-1670], the “% activation” value worked out at 3%.
In the case of `FC(F)(F)c1cccc(-n2cc(-c3ccccc3)c3c(NCc4cccnc4)ncnc32)c1` [KKL-1573], the “% activation” value stood at 0%.
Regarding `COc1ccc(O)c(CN2CCCC(N3CCN(c4cccc(C(F)(F)F)c4)CC3)C2)c1` (centres unmarked) [KKL-0660], the “% activation” value is listed as 1%.
Regarding `CCC(C)NCCCOc1ccc(Cl)c2ccccc12` (centres unmarked) [KKL-1428], the “% activation” value is reported as 0%.
The result for `COc1cc(CN(CCCn2ccnc2)Cc2ccc(C)s2)cc2c1OCO2` [KKL-0341] reads 9%; that for `O=C(C=Cc1ccco1)N1CCN(Cc2ccc3c(c2)OCO3)CC1` [KKL-1821], 0%.
As to `O=C(Nc1ccc(F)cc1)NC1CCCCCCC1` [KKL-1335], the “% activation” value is recorded as 0%.
For the molecule `Fc1ccc(Nc2nc(-c3ccccn3)cs2)cc1` [KKL-0715], the “% activation” value came to 18%.
In the case of `CN1CCN(c2ccc(NC(=S)NC(=O)c3ccc(-c4cccc(Cl)c4)o3)cc2)CC1` [KKL-0357], the “% activation” value came out at 18%.
The result for `CCN(CC)c1ccc(NC(S)=NCCc2ccc(OC)c(OC)c2)cc1` [KKL-1550] reads 0%; that for `O=C(NCc1cc(Cl)cc(Cl)c1)c1c(C(F)(F)F)nc2ccccn12` [KKL-1807], 0%.
Consider `COc1ccccc1CN1CCCCC1C(=O)Nc1ccc(-n2cccn2)cc1` (centres unmarked) [KKL-0494], for which the “% activation” value was determined as 3%.
The result for `COc1cccc(O)c1CN1CCC(C(=O)Nc2ccc(-c3cccc(C)c3)cc2)CC1` [KKL-0508] reads 0%; that for `Cc1ccc2nc(C(F)(F)F)c(C(=O)NCc3cccc(OC(C)C)c3)n2c1` [KKL-1772], 2%.
For `Cc1c(C(=O)NC(=S)Nc2ccc(Oc3ccc(Cl)cc3)cc2)cccc1[N+](=O)[O-]` [KKL-0735], the “% activation” value is listed as 17%.
On to `CCOC(=O)c1ccc(NC(=O)c2ccc(C)s2)cc1` [KKL-0584], for which the “% activation” value was 0%.
Regarding `COC(=O)COc1ccc(NC(=O)c2ccccc2I)cc1` [KKL-1569], the “% activation” value came out at 0%.
On to `C(=C\c1nc(N2CCCC2)c2ccccc2n1)/c1ccccc1` [KKL-1269], for which the “% activation” value worked out at 0%.
Take `O=C(Nc1nc(-c2ccccn2)cs1)c1ncc(Cl)c(Cl)c1Cl` [KKL-0390]: the “% activation” value was 10%.
For `CCC(OC(C)=O)c1ccc(OC(C)=O)c(OC)c1` (centres unmarked) [KKL-0758], the “% activation” value amounted to 7%.
Regarding `O=C(COc1cccc(F)c1)Nc1nc(-c2ccccn2)cs1` [KKL-1787], the “% activation” value came to 5%.
As for `Brc1cncc(-c2cc(NCCCn3ccnc3)nc(-c3ccccc3)n2)c1` [KKL-1784], the “% activation” value came out at 0%.
In the case of `NC1CCc2nc(-c3cccnc3)nc(Nc3cccc(C(F)(F)F)c3)c2C1` (centres unmarked) [KKL-0530], the “% activation” value worked out at 124%.
Then `c1cnc(N2CCN(c3nncc(-c4ccc(C5CCCCC5)cc4)n3)CC2)cn1` [KKL-0667], with 0%; and `c1cn(CCCNc2nncc(-c3ccc(C4CCCCC4)cc3)n2)cn1` [KKL-1171], with 8%.
